Experimental data published in PubChem BioAssay (NCI).
About 83,000 compounds went through this panel and 20% of them were active in at least one assay; those are over-represented in the sample as a whole.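 The test compound was applied at a single concentration to cells in 96-well plates for 48 hours, and percent growth was recorded.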 Values without a mark were called inactive. Activity calls are given as the source filed them. Rule for the calls: active = growth percent below 10; inactive = the rest.

System: HL-60(TB) leukemia
Assay: NCI-60 one-dose screen, 48 h (100 = growth as untreated, 0 = no growth, -100 = all killed)
Details: 10 µM unless noted

Structure (SMILES) | growth
O=C(Nc1cccc(-c2nc(-c3ccc(NC(=O)c4cccs4)cc3Cl)no2)c1)Nc1ccc(NC(=O)C2CC2)c(C(F)(F)F)c1 | 6.9% (active)
CCNC(=NCCCN(C)C)N/C(N)=N/c1nc2ccccc2s1 | 90.9%
Cc1cc(F)cc(NS(=O)(=O)c2ccc(-c3cnc(C4CC4)o3)cc2)c1 | 1.67% (active)
C#Cc1nc(C2=C(C)/C(=N/OCc3ccccc3)CC2)cs1 | -54.1% (active)
O=c1[nH]c(CNc2ccc(NCc3c(-c4ccccc4)no[n+]3[O-])cc2)nc2c1cnn2-c1ccccc1 | 63.1%
COc1ccc(N2CCN(C3=C(Cl)C(=O)c4ncccc4C3=O)CC2)cc1 | -4.99% (active)
CN1CCN(Cc2ccc(NC(=O)c3cncc(C#Cc4cnc5ccc(N6CCSCC6)nn45)c3)cc2C(F)(F)F)CC1 | -41.6% (active)
CN(C)c1ccc(-c2cc(-c3c[nH]c4ccccc34)nc(N)c2C#N)cc1 | 20.6%
CCC(=O)Nc1ccc(-c2nc(-c3cccc(O)c3)c(-c3ccnc(Br)c3)[nH]2)cc1 | 35.6%
O=C1[C@H]2Cc3c([nH]c4ccccc34)[C@@H](c3ccc(Br)cc3)N2C(=O)CN1C1CCN(CC2CCCCC2)CC1 | -70.6% (active)
C[C@@H](Nc1ncnc2ccc(-c3cnc(Cl)c(NS(C)(=O)=O)c3)cc12)c1ccccc1 | 39%
O=c1oc2ccc(-c3ccc(F)cc3F)cc2c(=O)n1-c1cccc(C(F)(F)F)c1 | -32.7% (active)
CC1(C)[C@@H](O)CC[C@]2(C)[C@H]3CC[C@@H]4[C@H]5[C@H](C(=O)/C=C\c6ccccn6)CC[C@]5(O)CC[C@@]4(C)[C@]3(C)CC[C@@H]12 | -24.5% (active)
